This is an account of results in publication PMC5540273 (PLoS ONE, 2017).
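Further: KINOMEscan kinase panel screen.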

In one experiment the test system is CSNK1E. As to conditions: concentration: 1 μM, replicates: in singlicate; n = 1.
Take `CCn1c(-c2nonc2N)nc2c(C#CC(C)(C)O)nc(OC[C@H](N)c3ccccc3)cc21` [GSK943949]: the “%Inh” value was found to be 15%.

Turning to `COC(=O)Nc1nc2cc(Oc3ccc(NC(=O)Nc4cc(C(F)(F)F)ccc4F)cn3)ccc2[nH]1.Cl.Cl` [GW681170], the “%Inh” value came out at 0%. Same read-out and setting: the result for `Cl.Cl.NCC(NCc1ccc(-c2ccnc3[nH]ccc23)s1)c1ccccc1` (stereo not shown) [GSK1321565] reads 64%; that for `O=c1[nH]cc(-c2ccc(N3CCOCC3)cc2)c2sc(-c3cn[nH]c3)cc12` [GSK2276055], 94.4%.

As for `c1ccc(-c2cnc3nccnn23)cc1` [AH20685], the “%Inh” value was 0%.

Turning to `COc1cc(Nc2nccc(-c3c(-c4cccc(NC(=O)c5c(F)cccc5F)c4)nn4ccccc34)n2)cc(OC)c1OC` [GSK323521], the “%Inh” value amounted to 43%.

The test system of the next experiment is CSNK1G1. As to conditions: concentration: 1 μM, replicates: in singlicate; n = 1.
As to `Cc1ccc(C)c(NC(=O)NC2CCN(c3ccnc(Nc4ccc(F)cc4)n3)C2)c1` (stereo not shown) [GSK1379720], the “%Inh” value is 0%.

As for `Cl.Cl.NCC(NC(=O)c1cc(-c2ccccc2)c(-c2ccnc3[nH]ccc23)s1)c1ccccc1` (stereo not shown) [GSK1321561], the “%Inh” value amounted to 14%. With `CN(C)Cc1ccc(-c2ccc3c(Nc4ccc(Oc5ccccn5)cc4)ccnc3c2)o1` [GW567148], the “%Inh” value is listed as 0%. Consider `COc1cccc(C(=O)Nc2cccc(Oc3ccc4nc(NC(=O)C5CC5)cn4n3)c2)c1`, for which the “%Inh” value was 13%. The same measure, in the same setting: the result for `CNC(=O)c1ccccc1Nc1nc(Nc2ccc(N3CCOCC3)cc2)ncc1Cl.Cl` [GSK1576028] reads 66%. On to `C[C@@H]1CC[C@@H](C(=O)Nc2ccccc2)CN1c1cc(-c2ccc3c(N)n[nH]c3c2)nc(N)n1` [GSK2286062], for which the “%Inh” value is 13%. `Cn1cc(-c2ccc3c(c2)CCN3C(=O)Cc2cccc(Cl)c2)c2c(N)ncnc21` [GSK2606590]: the “%Inh” value is listed as 31%. Same read-out and setting: the result for `FC(F)(F)c1ccc(/C=C/c2cncnc2Nc2ccc3[nH]c(Cc4ccccc4)nc3c2)cc1` [GW709199] reads 2%.

On to `COc1cccc(NC(=O)NC2CCN(c3ccnc(Nc4cc(OC)c(OC)c(OC)c4)n3)C2)c1` (stereo not shown) [GSK1379763], for which the “%Inh” value is 0%. On the same count and under the same terms, the figure for `Fc1ccc(-c2ncn(C3CCNCC3)c2-c2ccnc(Oc3ccc(-c4ccccc4)cc3)n2)cc1` [SB-245391] is 30%; for `Oc1cc(Nc2ccnc3cc(I)ccc23)ccc1F` [GW552771] it is 0%; for `COC(=O)Nc1nc2ccc(Oc3ccc(NC(=O)Nc4cc(C(F)(F)F)ccc4F)cc3)cc2n1C.Cl` [GW692089] it is 6%. On the same count and under the same terms, the result for `CC(=O)N1CCN(c2ccc(Nc3nccc(-c4sc(C(C)C)nc4-c4cccc(NS(=O)(=O)c5cccc(Cl)c5)c4)n3)cn2)CC1` [GSK1660437] reads 0%. Take `Cl.Cl.NCC(C(=O)Nc1cc(Br)c(-c2ccnc3[nH]ccc23)s1)c1ccccc1` (stereo not shown) [GSK1269851]: the “%Inh” value is listed as 0%. Same read-out and setting: the result for `CC(C)(C)c1ccc2nccc(Nc3cccc(O)c3)c2c1` [GW856795] reads 36%.

Regarding `NCCCC(NC(=O)c1cc(Br)c(-c2ccnc3[nH]ccc23)s1)c1ccccc1.O=C(O)C(F)(F)F.O=C(O)C(F)(F)F` (stereo not shown) [GSK1287544], the “%Inh” value amounted to 57%.

As to `Cl.c1ccc(-c2ccc3c(Nc4ccc5[nH]ncc5c4)ccnc3c2)nc1` [GW440137], the “%Inh” value was 0%. Still for that read-out and setting: the result for `c1ccc(Oc2ccc(Nc3ccnc4cc(-c5ccc(CNCCN6CCOCC6)o5)ccc34)cc2)nc1` [GW567145] reads 2%; that for `O=C(Nc1cccc(Oc2ccc3nc(NC(=O)C4CC4)cn3n2)c1)c1ccccc1C(F)(F)F`, 8%; that for `CC(C)c1nc(-c2cccc(NS(=O)(=O)c3c(F)cccc3F)c2F)c(-c2ccnc(Nc3ccc(N4CCOCC4)nc3)n2)s1` [GSK2008607], 21%. Still for that read-out and setting: the figure for `Nc1ncc(-c2cccnc2)c2scc(-c3ccc4c(c3)CCN4C(=O)Cc3ccccc3)c12` [GSK683281] is 32%; for `Cn1cc(-c2ccc3c(c2)CCN3C(=O)Cc2cccc(F)c2)c2c(N)ncnc21` [GSK2603358] it is 28%. On the same count and under the same terms, the figure for `Cl.NC(=O)c1cccc(Nc2nccc(Nc3ccc(Oc4c(Cl)cccc4Cl)c(Cl)c3)n2)c1` [GW659009] is 0%. `COCCOCCOc1cc2ncc3c4ccc(C#N)cc4[nH]c3c2cc1OC`: the “%Inh” value stood at 0%. Same read-out and setting: the figure for `COc1cccc(-c2ccc3c(NC(=O)C4CC4)n[nH]c3n2)c1` [SB-710903] is 0%. On the same count and under the same terms, the result for `Nc1ncc(-c2ccc3nccc(-c4ccncc4)c3c2)cc1S(=O)(=O)N1CCOCC1` [GSK1627798] reads 0%; that for `Cc1ccc(C(=O)N2CC[C@@H](O)C2)cc1-n1c(C)cc(OCc2ccc(F)cc2F)c(Br)c1=O`, 0%; that for `O=C(O)C(F)(F)F.O=C(O)C(F)(F)F.O=c1[nH]ccc2nc(N[C@@H]3CCCNC3)nc(Nc3ccc(S(=O)(=O)N4CCOCC4)cc3)c12` [GSK2177277], 96.3%. As for `COc1cc(Nc2nccc(-c3c(-c4cccc(NC(=O)c5c(F)cccc5F)c4)nn4ncccc34)n2)cc(OC)c1OC` [GSK327238], the “%Inh” value came to 16%. Same read-out and setting: the result for `COc1cccc(C2=C(Nc3ccc(Cl)c(C(=O)O)c3)C(=O)NC2=O)c1` [SB-390769] reads 11%; that for `Cc1ccc(C(=O)Nc2ccc(Nc3ccnc4cc(-c5nccs5)ccc34)cc2O)cc1.Cl` [GW494702], 0%; that for `CCn1c(-c2nonc2N)nc2c(C#CC(C)(C)O)nc(OC[C@H](N)c3ccccc3)cc21` [GSK943949], 0%. Still for that read-out and setting: the figure for `COC(=O)Nc1nc2cc(Oc3ccc(NC(=O)Nc4cc(C(F)(F)F)ccc4F)cn3)ccc2[nH]1.Cl.Cl` [GW681170] is 10%. The same measure, in the same setting: the result for `Cl.Cl.NCC(NCc1ccc(-c2ccnc3[nH]ccc23)s1)c1ccccc1` (stereo not shown) [GSK1321565] reads 0%; that for `O=c1[nH]cc(-c2ccc(N3CCOCC3)cc2)c2sc(-c3cn[nH]c3)cc12` [GSK2276055], 43%; that for `c1ccc(-c2cnc3nccnn23)cc1` [AH20685], 0%.

Regarding `COc1cc(Nc2nccc(-c3c(-c4cccc(NC(=O)c5c(F)cccc5F)c4)nn4ccccc34)n2)cc(OC)c1OC` [GSK323521], the “%Inh” value is reported as 20%.
